Source: PubChem BioAssay AID624125 (The Scripps Research Institute Molecular Screening Center, 2012)
Values joined by “and” are separate entries in the source; they are usually repeats but may differ in a detail not shown here. Identical values can stand only once. Hit rate of the full screen: of about 360,000 compounds, about 2,600 (0.72%) were called active. This is one part of a sample in which actives are shown more often than they occur.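 The calls were made as follows: active = inhibition above its plate's cutoff, the mean inhibition of sample wells plus 3 SD (cut at about 27% in these data); inactive = the rest.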 Where a structure was tested more than once in an assay, its records may differ in their call.

molecular target: Muscarinic acetylcholine receptor M4 (Homo sapiens) (UniProt P08173); experiment: human M4 muscarinic receptor antagonists, primary screen, CHO cells, Fluo-8 calcium fluorescence (AID 624125); settings: CHO-hM4 cells, ACh EC80, Fluo-8 calcium fluorescence; at 3 µM; stronger effect = higher value;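 also: 0% = acetylcholine EC80 with DMSO and 100% = DMSO without agonist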
Sequence (P08173 whole entry, looked up): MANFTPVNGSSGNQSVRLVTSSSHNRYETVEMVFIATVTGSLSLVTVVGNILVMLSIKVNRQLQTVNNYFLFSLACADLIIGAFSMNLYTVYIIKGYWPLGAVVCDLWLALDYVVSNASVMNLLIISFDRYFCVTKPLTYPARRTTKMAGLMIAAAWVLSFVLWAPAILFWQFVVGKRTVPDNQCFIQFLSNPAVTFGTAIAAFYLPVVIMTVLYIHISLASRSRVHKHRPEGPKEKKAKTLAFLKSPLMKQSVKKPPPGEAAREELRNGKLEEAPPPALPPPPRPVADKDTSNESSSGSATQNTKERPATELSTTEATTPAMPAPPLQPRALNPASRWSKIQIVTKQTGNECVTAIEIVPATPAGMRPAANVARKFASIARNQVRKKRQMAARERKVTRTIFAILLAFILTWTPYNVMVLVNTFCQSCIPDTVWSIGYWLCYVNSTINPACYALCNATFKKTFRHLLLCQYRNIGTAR

SMILES | inhibition
O=C(NCCc1ccccc1)c1ccc2c(c1)N(Cc1ccccc1)CCS2 | 35% (active)
CC(NCCO)C(=O)C12CC3CC(CC(C3)C1)C2 (centres undefined) | 2.3% (inactive)
CCC1CCC/C1=N\NC(=O)c1ccc(Cl)cc1 (centres undefined) | 6.05% (inactive)
Cc1ccc(CN2CCN(Cc3ccc4ncccc4c3)CC2CCO)cc1 (centres undefined) | -9.31% (inactive)
Cc1nc2ccc(C(=O)N(C)CC3CCCN(CCc4ccc(Cl)cc4)C3)cc2[nH]1 (centres undefined) | 19.4% (inactive)
OCC1(CCc2ccccc2)CCN(Cc2ccc3nsnc3c2)CC1 | 8.32% (inactive)
CN1CCN(C(=O)N2c3ccccc3CCc3ccccc32)CC1 | 51% (active)
CCCCc1nc2ccc(F)cc2cc1C | -4.37% (inactive)
O=C(CSc1nc2ccccc2o1)N1c2ccccc2Sc2ccc(Cl)cc21 | -3.42% (inactive)
Cn1cccc1C(=O)N1CCc2ccccc2C1 | 10.4% (inactive)
Clc1ccc(-c2nnc(-c3ccccc3)nc2N2CCSCC2)cc1 | -4.43% (inactive)
CN(C)CCOC(=O)C(c1ccccc1)C1(O)CCCC1 (centres undefined) | 98% (active)
COc1cc(CN2CCCC(C(=O)c3ccc(SC)cc3)C2)cc(Cl)c1O (centres undefined) | -23.2% (inactive)
O=C(O)C(=Cc1ccccc1[N+](=O)[O-])c1ccccc1 | -15.2% (inactive)
O=c1[nH]c2ccccc2n1C1CCN(CCOc2ccccc2)CC1 | -13.4% (inactive)
CCc1cc(C(c2ccccc2OC)N2CCOCC2)c(NC(=O)c2ccccc2)s1 (centres undefined) | -6.12% (inactive)
COc1cc(/C=C(\C#N)C(=O)Nc2ccc3ccccc3c2)c([N+](=O)[O-])cc1OC | 28.5% (active)
CC(C)NC(=O)C1(C)CCCCN1Cc1cccc(C(F)(F)F)c1 (centres undefined) | -7.19% (inactive)
COc1cccc(C(=O)NNS(=O)(=O)c2ccc(F)cc2)c1 | 9.85% (inactive)
COc1cc(NC(=S)NNC(=O)CC(C)C)c(OC)cc1Cl | -7.19% (inactive)
O=C(c1ccccc1F)N1CCN(S(=O)(=O)c2ccc(Br)cc2)CC1 | 3.23% (inactive)
Cc1ccc(CN2CCN(Cc3ccc(OCCO)cc3)CC2CCO)o1 (centres undefined) | 2.78% (inactive)
CC[C@@H]1Cc2cc(O)ccc2C2=C1c1ccc(O)cc1C[C@H]2CC | 72.5% (active)

SMILES | inhibition
COCCN1C(=O)C(=O)/C(=C(/O)c2ccc(S(=O)(=O)N3CCCCC3)cc2)C1c1ccc(OC)c(OC)c1 (centres undefined) | -5.56% (inactive)
Cc1cc(=O)[nH]c(Nc2cccc(Br)c2)n1 | 4.17% (inactive)
O=C1CCCc2nn(-c3ccccc3)nc21 | 2.29% (inactive)
COCCn1c(C)cc(C(=O)CN2c3cccc4cccc(c34)S2(=O)=O)c1C | -7.15% (inactive)
CCCC(=O)N1CCC1(C)C(=O)Nc1ccc(-n2cncn2)cc1 (centres undefined) | -7.42% (inactive)
CC(=O)c1ccc(N2CCN(C(=O)c3ccc4nc[nH]c4c3)CC2)cc1 | 4.68% (inactive)
Cc1cccc2cc3c(N)c(C(=O)N4CCCc5ccccc54)sc3nc12 | 26.9% (active)
CC(CN1CCCCC1)c1ccccc1 (centres undefined) | 5.04% (inactive)
O=C(CC1Oc2ccccc2NC1=O)NCCCN1CCN(Cc2ccccc2)CC1 (centres undefined) | -1.94% (inactive)
Clc1cccc(Cl)c1Cn1nnc(-c2cccs2)n1 | -3.16% (inactive)
Cc1cc(=O)oc2cc(NC(=O)C3CC(=O)N(Cc4ccccc4)C3)ccc12 (centres undefined) | -0.59% (inactive)
O=C(CN1C(=O)/C(=C\c2ccc(C(F)(F)F)cc2)Sc2ccccc21)NCc1ccco1 | 14.8% (inactive)
COC(=O)C1=C(N)Oc2cc(C)[nH]c(=O)c2C1c1ccc(Cl)cc1 (centres undefined) | 0.29% (inactive)
CCNC(=O)C1(C)CCN(Cc2ccc(C(=O)OCC)o2)C1 (centres undefined) | 3.23% (inactive)
CC(=O)N(CC1CCCO1)C1(C(=O)NC2CCCC2)CCCCC1 (centres undefined) | -5.29% (inactive)
N/C(=N\OC(=O)Nc1ccc(Cl)c(Cl)c1)c1ncc(C(F)(F)F)cc1Cl | 27% (active)
CCOc1ccc(S(=O)(=O)N(CC(=O)NCC(F)(F)F)Cc2ccco2)cc1 | -2.55% (inactive)
CN(C)CC/C=C1\c2ccccc2CSc2ccccc21 | 83% (active)
CN(C)c1ccc(CNC23CN4CN(CN(C4)C2)C3)cc1 | 3.33% (inactive)
Cc1ccc(-c2ccc(=O)n(Cc3ccc(F)cc3Cl)n2)cc1 | 0.63% (inactive)
NC(=O)C1(N2CCCC2)CCN(Cc2ccccc2)CC1 | -8.47% (inactive)
Cc1cc(S(=O)(=O)N2CCOCC2)ccc1OCC(=O)Nc1cccc(C(F)(F)F)c1 | 14.2% (inactive)
CCCC(C(=O)OCCN(CC)CC)(c1ccccc1)c1ccccc1 | 42.8% (active)

SMILES | inhibition
COC(=O)[C@@H](NC(=O)Nc1cc(Cl)ccc1C)C(C)C | 8.25% (inactive)
Cc1c(Cl)cccc1NC(=O)CSc1ccc(-c2cccnc2)nn1 | 4.65% (inactive)
CO/N=C(\C(=O)N[C@@H]1C(=O)N2C(C(=O)O)=C(COC(C)=O)CS[C@H]12)c1csc(N)n1 (stereo in doubt) | -6.4% (inactive) and 79.2% (active) and 82.7% (active)
O=S1(=O)CCN(Cc2ccccc2)CC1 | -1.75% (inactive)
CS(=O)(=O)c1ccc(C(=O)NNC(=O)c2cccs2)cc1 | 0.8% (inactive)
Cc1ccc(NC(=O)CN2CCc3ccccc3C2)cc1C | 1.35% (inactive)
COc1cc(/C=C2\SC(=O)NC2=O)ccc1OCc1ccc(Cl)nc1 | -5.37% (inactive)
C=C(C)c1cccc(C(C)(C)NC(=O)NC2CCCC2)c1 | 4.8% (inactive)
O=C(O)CC12CC3CC(C1)CC(n1ncc(NCc4ccc(F)cc4)c(Cl)c1=O)(C3)C2 | 4.05% (inactive)
CN1C(=O)CC(N2CCN(c3ccccn3)CC2)C1=O (centres undefined) | 2.5% (inactive)
CC(C)(C)N(CC#CCC(O)(c1ccccc1)C1CCCC1)CCO (centres undefined) | 31.3% (active)
Cc1ccc(C)c(N2CCN(C(=O)Cn3ncn4cccc4c3=O)CC2)c1 | -6.41% (inactive)
COc1cc(/C=C2/SC(=S)N(Cc3ccccc3)C2=O)cc(OC)c1O | 34.3% (active)
CN(CC(=O)Nc1ccc(S(=O)(=O)N2CCCC2)cc1)Cc1ccc(Cl)c(Cl)c1 | 4.23% (inactive)
COc1ccc(S(=O)(=O)N(C)C[C@H]2Oc3ccc(NS(=O)(=O)c4cccs4)cc3CC(=O)N([C@H](C)CO)C[C@H]2C)cc1 | 5.37% (inactive)
O=C(CN1CCCCC1)N1c2ccccc2Sc2ccc(C(F)(F)F)cc21 | 97.5% (active)
c1ccc(C(=NNc2nc3ccccc3s2)c2ccccn2)cc1 | 56.1% (active)
CCCCNC(=O)CSc1nc2ccc(NC(=O)CSc3nnc(N)s3)cc2s1 | 4.39% (inactive)
COc1ccc(NS(=O)(=O)c2ccc(Oc3c(C#N)cccc3C#N)cc2)cc1 | 15% (inactive)
COc1cccc(CC2(CO)CCN(Cc3cnc(-c4cccc(C)c4)nc3)CC2)c1 | 0.77% (inactive)
C=CCn1c(N)cc(=O)nc1SCC(=O)Nc1cccc2ccccc12 | 0.21% (inactive)
CCCCCCCCn1c2c(c(=N)c3c1CCC3)CCCC2 | 36.8% (active)
Cc1ccc2c(C)c(C(=O)N(C)Cc3ccncn3)oc2c1C | -3% (inactive)

SMILES | inhibition
COc1ccc(C(=O)NC2CCCc3c2cnn3-c2cccc(C)c2C)c(OC)n1 (centres undefined) | 30.6% (active)
C=CCn1cc(Cl)cc(C(=O)Nc2ccccc2)c1=O | 1.16% (inactive)
CCOC(=O)N1CCN(C(=O)c2cn(C)c3ccc(S(=O)(=O)N(CC)CC)cc3c2=O)CC1 | -13.5% (inactive)
CCOC(=O)[C@H]1[C@H]2COc3ccc(C)cc3[C@@H]2N2C(=O)CN(Cc3ccc(F)cc3)C(=O)[C@@]12C | 56.2% (active)
O=C(CSc1ccc(-c2ccc(-n3cccn3)cc2)nn1)Nc1ccc([N+](=O)[O-])cc1 | 101% (active)
CCOC(=O)[C@]12CCCC=C1N(CCC1=CCCCC1)C(=O)[C@H](CC(=O)NCCCOC)C2 | -3.81% (inactive)
CC(C)(C)Nc1c(-c2cccs2)nc2ccccn12 | 6.54% (inactive)
OC(C#CCN1CCOCC1)(c1ccccc1)C1CCCCC1 (centres undefined) | 10.4% (inactive)
CC1CCCCC1NC(=O)CN1CCC(O)(c2ccc3c(c2)OCO3)CC1 (centres undefined) | -5.57% (inactive)
CCOc1ccc(CN2CCN(Cc3ccc(C)o3)CC2CCO)cc1 (centres undefined) | 1.46% (inactive)
Cc1cc(=O)oc2c3c(cc(OCC(=O)N[C@H](C(=O)O)c4ccccc4)c12)OC(C)(C)CC3 | -5.66% (inactive)
Cc1cc2cc(CNC(=O)c3ccc(S(=O)(=O)N4CCOCC4)cc3)ccc2[nH]1 | 28.9% (active)
O=C(Cc1ccc(-n2c(=O)[nH]c3ccccc3c2=O)cc1)N1CCN(c2cccc(Cl)c2)CC1 | -5% (inactive)
Cc1ccc(C(=O)NCC(c2cccs2)N(C)C)cc1S(=O)(=O)N1CCOCC1 (centres undefined) | 8.72% (inactive)
COc1cccc(CNn2cn[nH]c2=S)c1OCc1ccccc1 | -1.76% (inactive)
OCCC1CN(Cc2cccc(O)c2)CCN1CCc1ccccc1 (centres undefined) | -6.17% (inactive)
c1ccc2c(C[n+]3csc4ccccc43)cccc2c1 | 30.1% (active)
O=C(c1cc(COc2c(F)cccc2F)on1)N1CCSCC1 | 8.34% (inactive)
Cn1c(CC(=O)Nc2ccc(F)cc2)nnc1SCC(=O)NC1CCCCC1 | -3.82% (inactive)
CCCOc1ccc(F)cc1-c1cc(C(=O)NCc2ccc(F)cc2)[nH]n1 | -9.17% (inactive)
